# Laboratory results published in PubChem BioAssay (NCATS).
# Active and inactive are the calls of the source. Calls follow the shape of the dose curve; as a rule, active = well fitted cell-killing curve with a large enough effect; inconclusive = small, poorly fitted or top-dose-only effect, or effect the other way; inactive = flat fitted curve, though single readings scatter.
# Assay: MultiTox-Fluor Cytotoxicity Assay - LYMP1-003 - Dead Cells (AID 961); also: nearly all actives have a fitted effect of over 70% in size
# Conditions: LYMP1-003 lymphoblastoid cells, dead-cell protease fluorescence; series mostly up to 92.2 µM
# Method in brief: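 Dead-cell protease release, detected as bis-AAF-R110 fluorescence at 485/520 nm, was measured in LYMP1-003 cells after 16 h compound treatment at 37 C. AC50 values came from Hill-modeled qHTS curves normalized to DMSO (0%) and 15 uM tetraoctylammonium bromide (100%).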
# Potency is read from the fitted curve at half-maximal effect.
row,SMILES,Potency
1,COc1cc2c(c(OC)c1OC)-c1ccc(OC)c(=O)cc1[C@@H](NC(C)=O)CC2,0.631 µM (active)
2,CC/C(=C(\c1ccccc1)c1ccc(OCCN(C)C)cc1)c1ccccc1,39.8 µM (active)
3,CC1=C(/C=C/C(C)=C/C=C/C(C)=C/C(=O)Nc2ccc(O)cc2)C(C)(C)CCC1,39.8 µM (active)
